Test systems include SR leukemia; RPMI-8226 leukemia; OVCAR-8 ovarian; OVCAR-5 ovarian; OVCAR-4 ovarian; SK-OV-3 ovarian; IGROV1 ovarian; OVCAR-3 ovarian; HS 578T breast; NCI/ADR-RES ovarian.
Holding throughout (assay): NCI-60 one-dose screen, 48 h (100 = growth as untreated, 0 = no growth, -100 = all killed)
Details in all cases: 10 µM unless noted

About 83,000 compounds went through this panel and 20% of them were active in at least one assay; those are over-represented in the sample as a whole.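 Results are percent growth after 48 hours of single-concentration exposure. 100 means growth as in untreated cells, lower positive values show inhibition; negative values down to -100 show cell death.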 Values without a mark were called inactive. The source made the active and inactive calls. How the source made its calls: active means growth percent below 10; inactive means the rest.

Consider `COc1ccc(Cn2cc3c(c2-c2ccc(OC)cc2)CCc2cnoc2-3)cc1`, for which the growth with SR leukemia was 1.81% (active); in the assay on RPMI-8226 leukemia, 16.7%; with OVCAR-8 ovarian it was 23.8%; in the assay on OVCAR-5 ovarian, 52.2%; with OVCAR-4 ovarian it was 35.9%; in the assay with SK-OV-3 ovarian it was 3.54% (active). The growth with IGROV1 ovarian is -2.82% (active); in the assay with OVCAR-3 ovarian it was -18.2% (active); with HS 578T breast it was -2.76% (active); with NCI/ADR-RES ovarian, -3.57% (active).
For the compound `CC1(C)C(O)NC(Cl)=C(C#N)C1(C#N)C#N` (stereo not given), the growth with SR leukemia is 119%; with RPMI-8226 leukemia, 110%; with OVCAR-8 ovarian it was 103%; in the assay with OVCAR-5 ovarian it was 83%; in the assay with OVCAR-4 ovarian it was 107%; in the assay with SK-OV-3 ovarian, 108%. For the same compound, the growth was -10.9% (active) in the assay with IGROV1 ovarian, 229% in the assay on OVCAR-3 ovarian, 114% with HS 578T breast and 103% in the assay with NCI/ADR-RES ovarian.
Regarding `COc1cc2ncnc(-n3ncc4cc(NC(=O)Nc5ccc(Cl)c(Cl)c5)ccc43)c2cc1OC`, the growth is 9.64% (active) in the assay on SR leukemia; -0.257% (active) with RPMI-8226 leukemia; 2.71% (active) in the assay with OVCAR-8 ovarian; -33.1% (active) with OVCAR-5 ovarian; -32.3% (active) in the assay on OVCAR-4 ovarian; -24.9% (active) in the assay on SK-OV-3 ovarian. The growth in the assay on IGROV1 ovarian is -58.3% (active); in the assay with OVCAR-3 ovarian, -65.5% (active); in the assay with HS 578T breast it was -5% (active); in the assay with NCI/ADR-RES ovarian it was -30.7% (active).
With `COc1nc(OC)nc(-c2cc(-c3cc(OC)c(OC)c(OC)c3)no2)n1`, the growth was 95.6% with SR leukemia; 90.4% with RPMI-8226 leukemia; 98.3% in the assay with OVCAR-8 ovarian; 115% in the assay with OVCAR-5 ovarian; 106% with OVCAR-4 ovarian; 116% with SK-OV-3 ovarian. In addition, the growth with IGROV1 ovarian is 121%; with OVCAR-3 ovarian, 116%; in the assay on HS 578T breast it was 95.2%; in the assay with NCI/ADR-RES ovarian it was 98.9%.
Turning to `COc1ccc(-c2nc(SCC(C)C)nc(Nc3ccc(C(=O)O)cc3)c2C#N)cc1`, the growth with SR leukemia is 82.5%; with RPMI-8226 leukemia, 60.8%; with OVCAR-8 ovarian, 97.1%; in the assay with OVCAR-5 ovarian, 104%; in the assay on OVCAR-4 ovarian, 87.1%; in the assay on SK-OV-3 ovarian, 113%. In addition, the growth with IGROV1 ovarian was 109%; in the assay with OVCAR-3 ovarian, 86.6%; in the assay on HS 578T breast it was 99.1%; in the assay on NCI/ADR-RES ovarian, 94.6%.
Turning to `Cc1nc2c(nnn2-c2ccccc2)c2nc(-c3ccc(Cl)cc3)oc(=O)c12`, the growth in the assay on SR leukemia was 103%; with RPMI-8226 leukemia it was 108%; with OVCAR-8 ovarian it was 110%; in the assay on OVCAR-5 ovarian, 104%; in the assay on OVCAR-4 ovarian it was 114%; in the assay on SK-OV-3 ovarian it was 119%. The growth is 111% in the assay on IGROV1 ovarian, 118% in the assay with OVCAR-3 ovarian, 107% with HS 578T breast and 113% with NCI/ADR-RES ovarian.
`N=C(N)c1ccc(-c2ccc(-c3ccc(Cl)cc3)s2)s1`: the growth in the assay with SR leukemia is -30.1% (active); with RPMI-8226 leukemia, -38.2% (active); in the assay on OVCAR-8 ovarian, -37% (active); with OVCAR-5 ovarian, -79.4% (active); in the assay with OVCAR-4 ovarian, -50.8% (active); with SK-OV-3 ovarian it was -50.9% (active). For the same compound, the growth in the assay on IGROV1 ovarian was -49.5% (active); with OVCAR-3 ovarian it was -78.8% (active); in the assay on HS 578T breast it was -21.7% (active); in the assay with NCI/ADR-RES ovarian, -47% (active).
`O=C(N/N=C\c1ccc(-c2ccc(Br)cc2)o1)c1cc2oc(-c3cccc(C(F)(F)F)c3)cc2[nH]1`: the growth with SR leukemia is -3.49% (active); in the assay on RPMI-8226 leukemia, 98.4%; with OVCAR-8 ovarian it was 103%; with OVCAR-5 ovarian, 88.4%; in the assay on OVCAR-4 ovarian, 106%; with SK-OV-3 ovarian, 115%. In addition, the growth was 130% in the assay on IGROV1 ovarian, 101% in the assay on OVCAR-3 ovarian, 81.1% in the assay on HS 578T breast and 96% in the assay with NCI/ADR-RES ovarian.
Regarding `CCc1c(C)c2ccc(OCC(=O)N=Nc3c(O)[nH]c4ccccc34)c(C)c2oc1=O`, the growth in the assay with SR leukemia was 8.17% (active); in the assay with RPMI-8226 leukemia, -3.81% (active); in the assay with OVCAR-8 ovarian, -11.3% (active); in the assay on OVCAR-5 ovarian, 24%; with OVCAR-4 ovarian it was -21.7% (active); in the assay on SK-OV-3 ovarian, 80.9%. Also, the growth in the assay with IGROV1 ovarian is 7.99% (active); in the assay with OVCAR-3 ovarian, -58.2% (active); in the assay with HS 578T breast, -5.77% (active); with NCI/ADR-RES ovarian, 47.7%.
For `COC(=O)c1cc(O)c2cc3c(cc2c1-c1cc(OC)c(OC)c(OC)c1)OCO3`, the growth is 24.3% with SR leukemia; 4.51% (active) in the assay with RPMI-8226 leukemia; 45.8% in the assay with OVCAR-8 ovarian; 45% with OVCAR-5 ovarian; 71.3% with OVCAR-4 ovarian; 22.2% with SK-OV-3 ovarian. For the same compound, the growth is 44% in the assay with IGROV1 ovarian, 8.41% (active) with OVCAR-3 ovarian, -2% (active) with HS 578T breast and 3.4% (active) in the assay with NCI/ADR-RES ovarian.

Values taken from PubChem BioAssay (NCI).
